Results on 21 compounds are retold here after PubChem BioAssay AID2023 (NMMLSC, 2009).

The whole screen tested about 320,000 compounds, of which about 1,100 (0.34%) were called active. The full list was thinned out, with actives kept by preference. Values without a mark were called inactive.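 The calls were made as follows: active = GFP response vs DMSO above a set limit, about the screen mean plus 3 SD (cut at about 150% in these data); inconclusive = under 70 cell events counted for the yeast strain; inactive = the rest.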

This assay in a line: TOR pathway LAP4-GFP level changes – S. cerevisiae, multiplex flow cytometry, MLPCN library, primary screen (AID 2023). Particulars: 3 h, at 10 µM, active compounds read high, median GFP as percent of DMSO wells.
As for `Nc1ccccc1SC(C[N+](=O)[O-])c1ccccc1` (stereo unspecified), the GFP response vs DMSO is 209% (active). Regarding `CC1(C)CC(=O)C2=C(C1)N=C1SCCC(=O)N1C2c1ccc(C(F)(F)F)cc1` (stereo unspecified), the GFP response vs DMSO is 98.2%. The result for `COc1cc(OC)cc(/C(N)=N/O)c1` reads 114%. As for `COc1ccc(N(CC(=O)NCC2CCCO2)C(=O)CCC(=O)Nc2nccs2)c(OC)c1` (stereo unspecified), the GFP response vs DMSO is 91.8%. Then `Cc1ccccc1OCCC(=O)OCC(=O)NCCc1ccc(S(N)(=O)=O)cc1`, with 91.6%; and `COc1ccc(-c2nn(-c3ccccc3)cc2/C=N/Nc2ccccn2)cc1OC`, with 96.4%.

For `COc1ccc(S(=O)(=O)N2CCN(CC(=O)N3CCOCC3)CC2)cc1OC`, the GFP response vs DMSO was 95%.

Regarding `Cc1onc(NC(=O)c2ccc([N+](=O)[O-])o2)c1Br`, the GFP response vs DMSO was 116%. As for `CC(=O)Nc1ccc(S(=O)(=O)Nc2ccc(N3CCCCC3)cc2)cc1`, the GFP response vs DMSO was 105%. The result for `Cc1cccc(C)c1NC(=O)C(Cl)C(=O)c1ccccc1` (stereo unspecified) reads 269% (active). As to `O=C1Oc2ccccc2C(=O)/C1=C/c1ccccc1O`, the GFP response vs DMSO was 208% (active).

For `COc1cc(/C=C/C(=O)O)cc(S(=O)(=O)Nc2ccccc2C(=O)NCCc2ccccc2)c1OC`, the GFP response vs DMSO was 96%.

For `CN(C)c1nc(=Nc2cccc(Cl)c2)ss1`, the GFP response vs DMSO is 191% (active). In the case of `O=C(Nc1nnc(-c2ccc(Cl)cc2)o1)c1ccccc1Br`, the GFP response vs DMSO was 159% (active). For `Cc1ccc(C(C[N+](=O)[O-])c2c(C)cc3ccccn23)cc1` (stereo unspecified), the GFP response vs DMSO is 97.5%.

As to `Cc1ccc(C(=O)Nc2ccn(C)n2)cc1`, the GFP response vs DMSO was 101%. With `CCn1c(/C=C/c2ccc([N+](=O)[O-])o2)nc2ccccc2c1=O`, the GFP response vs DMSO was 358% (active). Take `COc1ccc(C)cc1N(CC(=O)NC(C)c1ccccc1)S(C)(=O)=O` (stereo unspecified): the GFP response vs DMSO was 80.6%. Regarding `O=C(Nc1ccc(Cl)cc1)c1cccc(OC(=S)N2CCOCC2)c1`, the GFP response vs DMSO was 65.6%. On to `Cc1cccc(C)c1NC(=O)C(c1ccccc1)N1CC(=O)Nc2ccccc21` (stereo unspecified), for which the GFP response vs DMSO is 90.5%. In the case of `Cc1ccc(C(=O)NNC(=O)C(C)Oc2ccc3ccccc3c2)o1` (stereo unspecified), the GFP response vs DMSO is 104%.
